Laboratory results as given in the supplement of paper PMC12636033.
± gives the standard deviation of the averaged measurements. In all, about 33,000 sequences were measured (“E-score (rank enrichment, -0.5 to 0.5)”: median about -0.0068, highest 2% from about 0.24 on). Only a selection was taken, and the highest values are over-represented in it overall.

system: muMax20 (Max(13-93) K31hArg/K57hArg, M65Nle); assay: PBM 8-mer E-score (E-score (rank enrichment, -0.5 to 0.5)); higher = stronger preferential binding
Procedure: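 Protein binding microarray (universal PBM chip covering all 10-mers in fixed probe flanks) with chemically synthesized human Max(13-93) bHLH-LZ analogs (not full-length Max) bearing noncanonical residues (hArg, Tha, Aib, Nle at 65) and aromatic Cys staples. Read-out per 8-mer (and its reverse complement): E-score (rank-based enrichment, -0.5 to 0.5) and Z-score of median probe intensity.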

Sequence	PBM 8-mer E-score
CATGTTTC	0.143 ± 0.045
ACTTCAAT	0.173 ± 0.027
GTAAAGTA	0.284 ± 0.074
ACATACAG	0.242 ± 0.017
AACGCATA	0.0704 ± 0.12
AATATATC	0.0912 ± 0.07
ACGCTCGC	0.0344 ± 0.16
GGTGGTAA	0.0953 ± 0.084
ACTCCTCT	-0.0496 ± 0.01
AAATAAAA	0.252 ± 0.023
ATCACATG	0.296 ± 0.11
AGATTATG	0.00982 ± 0.022
CCGTGCTA	-0.0534 ± 0.02
GATAGCAC	0.0754 ± 0.042
GGGGCGAA	0.0451 ± 0.035
TAAGATAA	0.0507 ± 0.17
CGGCGCGC	0.00798 ± 0.069
CGCGGGTA	-0.0475 ± 0.074
AAGTATGA	0.071 ± 0.059
ATGATATA	0.266 ± 0.048
CTCCTTAC	0.0913 ± 0.013
ACAAAAAA	0.249 ± 0.033

Sequence	PBM 8-mer E-score
ACCGGTGG	-0.147 ± 0.06
AATATTCG	0.134 ± 0.0048
GGTATTTA	0.173 ± 0.045
CCCGGTCA	-0.139 ± 0.064
ATGTAATG	0.2252 ± 0.0016
ACACACGA	0.188 ± 0.037
TACAAGAA	0.2 ± 0.064
AATAATGC	0.1872 ± 0.0018
ATATTTAC	0.196 ± 0.025
CATCTCAC	-0.0239 ± 0.23
CACCGCTG	-0.316 ± 0.09
AAATAAAT	0.156 ± 0.054
AAAAATCT	0.0641 ± 0.091
TGAACAAA	0.00782 ± 0.029
AATCACCA	0.133 ± 0.014
ACAAGCTG	-0.103 ± 0.091
ACGTTATG	0.282 ± 0.057
ATAATAAT	0.205 ± 0.05
AAGCACGA	0.0985 ± 0.076
AGCTCTCG	-0.155 ± 0.045
CTTGTAAA	0.217 ± 0.015
CATGGCAC	0.0103 ± 0.037

Sequence	PBM 8-mer E-score
AATTAATA	0.271 ± 0.013
CCTTGTAG	-0.0398 ± 0.016
CTATCTTC	0.137 ± 0.013
ATAATAGA	0.0729 ± 0.052
ATCTGACC	0.00987 ± 0.008
TCGGAACA	-0.0705 ± 0.069
CAAATACC	0.0739 ± 0.027
CCGTGACG	-0.149 ± 0.01
AGCACTCG	-0.199 ± 0.078
ACTACATC	0.224 ± 0.007
TACGGCAA	0.0936 ± 0.016
GTTTAATA	0.218 ± 0.022
CGTTATAG	0.262 ± 0.046
AGTTTATA	0.266 ± 0.0043
AATCAGCT	0.298 ± 0.065
AACATATA	0.286 ± 0.079
ACAAGGGT	0.0627 ± 0.11
ATGTTTAC	0.245 ± 0.073
GAAGCCGC	-0.115 ± 0.058
TATTAGAA	0.268 ± 0.0096
CTTAAATA	0.0909 ± 0.014
GAGGTGGA	-0.138 ± 0.1

Sequence	PBM 8-mer E-score
GGCACGAC	0.0476 ± 0.078
AATAAAAC	0.271 ± 0.01
ATCGCGGG	-0.145 ± 0.056
AAAAAGAC	0.0949 ± 0.026
AACATTGT	0.236 ± 0.013
AACGCCAC	-0.111 ± 0.023
GTTAGTTA	0.251 ± 0.048
AATGACAC	0.161 ± 0.056
AGATATGA	0.028 ± 0.0086
CTGGTCTC	-0.256 ± 0.045
AGTTGGGG	0.0207 ± 0.062
AATAAAGA	0.18 ± 0.015
ATAGTTAG	0.0831 ± 0.052
GAAACCCC	-0.0104 ± 0.014
AGCACGTA	0.0788 ± 0.0046
AATCAGCG	-0.0368 ± 0.011
AATAAACC	0.175 ± 0.022
GACTCCGA	-0.155 ± 0.046
CACGATAA	0.17 ± 0.024
CTCTATTC	0.00532 ± 0.064
GATATTAC	0.121 ± 0.015
TTGTACAA	0.284 ± 0.073
